# Measured values from PubChem BioAssay (NCATS).
# Active and inactive are the calls of the source. Calls follow the shape of the dose curve; as a rule, active = well fitted activation curve with a large enough effect; inconclusive = small, poorly fitted or top-dose-only effect; inactive = no such curve, though single readings can be large or run the other way.
# Biological target: Parathyroid hormone/parathyroid hormone-related peptide receptor (Homo sapiens) (UniProt Q03431)
# Test: qHTS for PTHR1 Agonists: Optimization Screen against the NCGC LOPAC library (AID 1347079); also: 0% is about no effect
# Conditions: HEK293 GP2 PTHR1 GloSensor cAMP luminescence, 1 h; series mostly up to 57.1 µM; activation: at the top concentration
# In short: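 Signal increase flags agonism. GP2 cells, derived from HEK-293, express human PTHR1 and a GloSensor cAMP construct.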
# Chain of Parathyroid hormone/parathyroid hormone-related peptide receptor (Homo sapiens) (Q03431 whole entry, looked up): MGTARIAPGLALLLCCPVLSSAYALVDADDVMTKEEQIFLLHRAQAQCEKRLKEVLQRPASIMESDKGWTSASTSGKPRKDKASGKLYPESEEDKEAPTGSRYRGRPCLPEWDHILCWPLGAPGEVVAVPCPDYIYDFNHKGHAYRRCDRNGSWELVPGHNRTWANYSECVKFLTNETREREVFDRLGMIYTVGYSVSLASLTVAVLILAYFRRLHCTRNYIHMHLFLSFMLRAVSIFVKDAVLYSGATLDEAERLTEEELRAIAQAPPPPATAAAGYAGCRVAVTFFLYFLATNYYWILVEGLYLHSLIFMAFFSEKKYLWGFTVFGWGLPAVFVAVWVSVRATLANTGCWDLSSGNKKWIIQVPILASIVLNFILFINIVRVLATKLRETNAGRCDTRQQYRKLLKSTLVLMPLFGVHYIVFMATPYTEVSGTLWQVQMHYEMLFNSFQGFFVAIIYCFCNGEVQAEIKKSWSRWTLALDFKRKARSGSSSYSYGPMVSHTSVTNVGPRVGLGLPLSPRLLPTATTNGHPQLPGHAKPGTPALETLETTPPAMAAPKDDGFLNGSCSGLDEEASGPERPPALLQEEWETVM
SMILES,activation,outcome
COc1cc(C(O)CN)ccc1O (centres undefined),-18.5% (inactive),
C/C=C(/C)C(=O)O[C@H]1C(C)=C2[C@H]([C@@H]1OC(=O)CCCCCCC)[C@@](C)(OC(C)=O)C[C@H](OC(=O)CCC)[C@@]1(O)[C@H]2OC(=O)[C@@]1(C)O,-31.4% (inactive),
NC(=O)CN1CC(O)CC1=O (centres undefined),-28.3% (inactive),
O=C(Cc1ccc(Cl)c(Cl)c1)N1CCCCC1CN1CCCC1 (centres undefined),-15.2% (inactive),
NCc1cc(=O)[nH]o1,-12.4% (inactive),
C[C@]12CCC3C(CC[C@H]4C[C@H](O)CC[C@]34C)C1CC[C@@H]2C(=O)CO (some centres undefined),-15.6% (inactive),
NC1CCc2cc(O)c(O)cc2C1 (centres undefined),33.4% (inactive),
CNCCc1ccc(O)c(O)c1,53% (inactive),
O=C(O)Cc1cnc[nH]1,-3.75% (inactive),
NC(N)=NOCCC(N)C(=O)O (centres undefined),20.9% (inactive),
O=C(O)CC[N+](=O)[O-],-17.6% (inactive),
C[C@@H](N)Cc1cnc[nH]1,11.8% (inactive),
CC(=O)NCCc1c[nH]c2ccccc12,-27% (inactive),
CCCCc1ccc(C(=O)O)nc1,-9.86% (inactive),
Cn1cnc(CCN)c1,-40.1% (inactive),
CC(C)Oc1cccnc1N(C)C1CCN(Cc2ccccc2)CC1,45.9% (inactive),
NCCc1c[nH]c2ccc(O)cc12,-18.6% (inactive),
CNCCc1c[nH]c2ccc(O)cc12,0.741% (inactive),
CS(=N)(=O)CC[C@H](N)C(=O)O (some centres undefined),4.88% (inactive),
CCCN(CCC)C1CCc2ccc(O)cc2C1 (centres undefined),17.7% (inactive),

SMILES,activation,outcome
Clc1cnc(Oc2ccc(Oc3ncc(Cl)cc3Cl)cc2)c(Cl)c1,1.66% (inactive),
c1ccc2sc(C3(N4CCCCC4)CCCCC3)cc2c1,-6.8% (inactive),
c1ccc(C2(c3ccccc3)CC2C2=NCCN2)cc1 (centres undefined),-34.3% (inactive),
C[C@]12N[C@H](Cc3ccccc31)c1ccccc12,3.97% (inactive),
CN[C@@H]1C[C@@H](c2ccc(Cl)c(Cl)c2)c2ccccc21,-15% (inactive),
Cc1nccc2c1[nH]c1ccccc12,-13.1% (inactive),
S=C(NC1CCCCC1)N1CCC(c2cnc[nH]2)CC1,7.2% (inactive),
NC(CP(=O)(O)O)C(=O)O (centres undefined),-27% (inactive),
C=CCN1CC[C@]23CCCCC2[C@H]1Cc1ccc(O)cc13 (some centres undefined),-24.9% (inactive),
CCCN1CCO[C@@H]2c3cc(O)ccc3OC[C@H]21,,inactive
CC(=O)[C@H]1CCC2C3CC[C@H]4C[C@H](O)CC[C@]4(C)C3CC[C@@]21C (some centres undefined),-17.4% (inactive),
CCCN1CCC[C@H](c2cccc(O)c2)C1,15% (inactive),
O=C1CCCN1CC#CCN1CCCC1,1.22% (inactive),
CC(C)NC(C)Cc1ccc(I)cc1 (centres undefined),13.8% (inactive),
NCCc1c[nH]c2ccccc12,14.2% (inactive),
NC(CCP(=O)(O)O)C(=O)O (centres undefined),-30.1% (inactive),
C[C@@H]1O[C@H](C[N+](C)(C)C)C[C@H]1O,-20.1% (inactive),
NC(=NCCC[C@H](N)C(=O)O)N[N+](=O)[O-],8.02% (inactive),
C[N+]1(C)C2CCC1CC(OC(=O)C(CO)c1ccccc1)C2 (centres undefined),,inactive
